{"source": "PubChem BioAssay AID2360", "about": "(The Scripps Research Institute Molecular Screening Center, 2010)", "note": "Among all 1,900 compounds or so, about 85 (4%) were called active. The list is a sample of the results. Unmarked numbers belong to inactive results.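 Rule for the calls: active = mean PP5 inhibition over triplicate wells above about 9.5% taken from the earlier PP1 screen (limit read from the data); inactive = the rest.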"}
{"target": "Serine/threonine-protein phosphatase 5 (Homo sapiens) (UniProt P53041)", "sequence (P53041 whole entry, looked up)": "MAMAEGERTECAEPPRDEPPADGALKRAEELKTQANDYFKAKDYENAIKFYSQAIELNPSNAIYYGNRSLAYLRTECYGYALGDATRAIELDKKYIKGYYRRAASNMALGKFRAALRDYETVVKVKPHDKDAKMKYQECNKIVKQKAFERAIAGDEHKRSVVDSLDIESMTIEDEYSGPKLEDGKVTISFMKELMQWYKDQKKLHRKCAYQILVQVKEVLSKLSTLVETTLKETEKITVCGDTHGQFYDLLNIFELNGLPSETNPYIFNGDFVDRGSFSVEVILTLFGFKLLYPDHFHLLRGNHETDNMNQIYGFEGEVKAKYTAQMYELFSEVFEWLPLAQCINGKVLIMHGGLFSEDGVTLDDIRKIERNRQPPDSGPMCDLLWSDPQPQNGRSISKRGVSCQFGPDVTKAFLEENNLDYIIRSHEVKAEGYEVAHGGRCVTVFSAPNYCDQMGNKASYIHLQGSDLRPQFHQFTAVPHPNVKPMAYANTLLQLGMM", "test": "human PP5 catalytic subunit inhibitors – biochemical, fluorescence, triplicate, counter-screen for PP1 inhibitor project, confirmation (AID 2360)", "details": "purified PP5c, OMFP fluorescence; at 6.7 µM; hits give high values"}
{"compound": "CN(C(=O)CN(CCO)CC(=O)N(C)C(C)(C)Cc1ccccc1)C(C)(C)Cc1ccccc1", "inhibition": "-8.53%"}
{"compound": "CCNS(=O)(=O)c1ccc(NC(=O)Nc2cccc(C(F)(F)F)c2)cc1", "inhibition": "7.24%"}
{"compound": "C#CCOCCOCCOCCNc1nc(N2CCN(C(=O)CCCCCCCCCCNC(=O)[C@H]([C@@H](C)CC)n3cc(CCCCN=C(N)N)nn3)CC2)nc(N2CCN(C(=O)CCCCCCCCCCNC(=O)[C@H](CO)n3cc(CCCSC)nn3)CC2)n1", "inhibition": "4.44%"}
{"compound": "O=C(COC(=O)c1ccc(Oc2ccccc2)cc1)Nc1nnc(-c2ccccc2)o1", "inhibition": "-5.1%"}
{"compound": "O=C(Nc1ccc(S(=O)(=O)Nc2nccs2)cc1)c1cc(-c2ccncc2)nc2ccccc12", "inhibition": "0.33%"}
{"compound": "Cc1ccc(NS(=O)(=O)c2ccc(N/N=C/c3ccccc3OCC(=O)O)c([N+](=O)[O-])c2)c(C)c1", "inhibition": "3.83%"}
{"compound": "CCCCCCCCCCOC(=O)Cn1c(COc2ccc(C)cc2)[n+](C)c2ccccc21", "inhibition": "1.37%"}
{"compound": "COCCCNC(=O)C1CC(=O)N(c2ccc(C)cc2)C1", "note": "(stereo not given)", "inhibition": "-1.02%"}
{"compound": "CCn1c(SCC(=O)Nc2cc(C)ccc2C)nnc1-c1cnccn1", "inhibition": "-3.87%"}
{"compound": "O=[N+]([O-])/C=C/c1ccc2c(ccn2Cc2ccccc2)c1", "inhibition": "-1.11%"}
{"compound": "O=C1c2cccc(OCC(=O)N3N=C(c4cccs4)CC3c3ccc(F)cc3)c2CCN1Cc1ccccc1", "note": "(stereo not given)", "inhibition": "-2.07%"}
{"compound": "Cc1ccc(Nc2nc(CSc3nnnn3-c3ccccc3)cc(=O)[nH]2)cc1", "inhibition": "-0.66%"}
{"compound": "Cc1nc(/N=C(\\N)NC(=O)NC2CCCCC2)nc2ccccc12", "inhibition": "-1.97%"}
{"compound": "COc1ccc(C2C(C(C)=O)=C(O)C(=O)N2CCc2c[nH]c3ccccc23)cc1", "note": "(stereo not given)", "inhibition": "1.2%"}
{"compound": "O=C1C(=O)N(CC2COc3ccccc3O2)c2ccccc21", "note": "(stereo not given)", "inhibition": "-2.89%"}
{"compound": "CC(C)OC(=O)c1cc(NC(=O)C2C3CCC(O3)C2C(=O)O)cc(C(=O)OC(C)C)c1", "note": "(stereo not given)", "inhibition": "9.52%"}
{"compound": "O=C(Nc1nc(-c2ccco2)c(-c2ccco2)s1)c1ccco1", "inhibition": "0.46%"}
{"compound": "O=C(N=C1SC2CS(=O)(=O)CC2N1c1cc(Cl)ccc1Cl)C1CC1", "note": "(stereo not given)", "inhibition": "-3.78%"}
{"compound": "Cc1cc(N/N=C\\c2ccc(Br)cc2)nc(-n2nc(C)cc2C)n1", "inhibition": "-2.43%"}
{"compound": "CCC(=C/c1sc2ccc3ccccc3c2[n+]1C)/C=C1\\Sc2ccc3ccccc3c2N1C", "inhibition": "0.84%"}
{"compound": "C/C(=N\\c1nc2ccccc2n1C)c1cc(Cl)ccc1O", "inhibition": "-5.58%"}
{"compound": "Cc1ccc(NC(=O)COc2ccc(/C=C3/NC(=O)NC3=O)cc2)cc1", "inhibition": "-6.15%"}
{"compound": "CC1CCCCN1S(=O)(=O)c1ccc(C(=O)Nc2nnc(-c3cccs3)o2)cc1", "note": "(stereo not given)", "inhibition": "1.29%"}
{"compound": "CSc1ccc(/C=N\\NC(=O)COc2ccc(Cl)cc2Br)cc1", "inhibition": "-2.43%"}
{"compound": "Oc1c(Cl)cc(Cl)c(Cl)c1Cc1c(O)c(Cl)cc(Cl)c1Cl", "inhibition": "-0.37%"}
{"compound": "Cc1ccc(-c2nn(-c3ccccc3)cc2/C=C2\\SC(=S)N(CCCCCC(=O)O)C2=O)o1", "inhibition": "1.44%"}
{"compound": "CC(=O)c1ccc(N2CCN(S(=O)(=O)c3ccc4c(c3)CC(=O)N4C)CC2)cc1", "inhibition": "2.4%"}
{"compound": "C=CCN(CC=C)S(=O)(=O)c1ccc(C(=O)Nc2nc3c(s2)CCc2ccccc2-3)cc1", "inhibition": "-1.58%"}
{"compound": "CN(C(=O)COC(=O)c1cc(-c2ccco2)nc2ccccc12)C1CCS(=O)(=O)C1", "note": "(stereo not given)", "inhibition": "-3.35%"}
{"compound": "Cc1ccc(N2C(=O)C3N=NN(CC(=O)N4N=C(c5cccc6ccccc56)CC4c4ccccc4)C3C2=O)cc1", "note": "(stereo not given)", "inhibition": "-0.1%"}
{"compound": "Cc1ccc(CSCC2Nc3ccc(C(=O)N4CCN(c5ccc(F)cc5)CC4)cc3NC2=O)cc1", "note": "(stereo not given)", "inhibition": "-0.12%"}
{"compound": "N#Cc1c(-c2ccccc2)nc(SCc2cccc(C(F)(F)F)c2)[nH]c1=O", "inhibition": "-1.06%"}
{"compound": "Clc1ccc2c(c1)C1=C(C(c3ccncc3)O2)C(c2ccc(Br)cc2)n2ncnc2N1", "note": "(stereo not given)", "inhibition": "2.48%"}
{"compound": "Cc1nc2c(C(=O)NCc3ccc4c(c3)OCO4)c[nH]n2c(=O)c1Cc1ccccc1F", "inhibition": "0.13%"}
{"compound": "Nc1ccc2nc3c(=O)[nH]c(=S)[nH]c3nc2c1", "inhibition": "15% (active)"}
{"compound": "O=C(Nc1cccc(-c2nc3ccccc3[nH]2)c1)c1ccc(C(=O)Nc2cccc(-c3nc4ccccc4[nH]3)c2)cc1", "inhibition": "-2.5%"}
{"compound": "Oc1c(C(c2ccccn2)N2CCOCC2)ccc2cccnc12", "note": "(stereo not given)", "inhibition": "-0.03%"}
{"compound": "O=C(/C=C/c1ccc(F)cc1)NC(=S)NNC(=O)c1cccnc1", "inhibition": "-1.96%"}
{"compound": "C=CCn1c(=NC(=O)c2ccc(S(=O)(=O)N3CCCC3)cc2)sc2cc(NC(C)=O)ccc21", "inhibition": "-0.04%"}
{"compound": "CN1CCN(CCCNC(=O)c2ccc(/C=C3\\Oc4ccccc4N(Cc4ccc(Cl)cc4)C3=O)cc2)CC1", "inhibition": "0.17%"}
{"compound": "O=C(CSc1nnc(C2CC2)n1Cc1ccccc1)Nc1cccnc1Cl", "inhibition": "-2.71%"}
{"compound": "CS(=O)(=O)c1ccc2c(c1)SC1=NC(=O)/C(=C/c3ccco3)C(=N)N12", "inhibition": "-6.01%"}
{"compound": "C=CCn1c(=S)[nH]c2scc(-c3ccco3)c2c1=O", "inhibition": "1.52%"}
{"compound": "CC(C)(C)Nc1nc(-c2ccccn2)nc2ccccc12", "inhibition": "-4.55%"}
{"compound": "C/C(CC(O)(/C=N/O)c1ccccc1)=N\\O", "note": "(stereo not given)", "inhibition": "-4.09%"}
{"compound": "OCCCN1c2ccccc2Nc2nnc(-c3ccccc3)cc21", "inhibition": "4.57%"}
{"compound": "Cc1ccc(Cn2nnc3c(=O)[nH]c(C4CCN(S(=O)(=O)/C=C/c5ccccc5)CC4)nc32)cc1", "inhibition": "2.46%"}
{"compound": "O=C(Nc1nnc(-c2ccccc2)o1)c1cc(-c2cccs2)nc2ccccc12", "inhibition": "-6.61%"}
{"compound": "c1ccc(-c2nccc(-c3ccc(-n4cnc5ccccc54)cc3)n2)nc1", "inhibition": "3.84%"}
{"compound": "NC(N)=N/N=C/c1ccc(OCc2ccc(Cl)cc2Cl)cc1", "inhibition": "-2.25%"}
{"compound": "COc1ccc(NC(=O)C2C3CCC(O3)C2C(=O)O)cc1OC", "note": "(stereo not given)", "inhibition": "39.5% (active)"}
{"compound": "COc1cc(C2C(C(=O)c3ccc(C)o3)=C(O)C(=O)N2CCc2ccccc2)ccc1O", "note": "(stereo not given)", "inhibition": "1.74%"}
{"compound": "Cc1ccc(-c2cc(C(=O)Nc3nn[nH]n3)c3ccccc3n2)c(C)c1", "inhibition": "-5.88%"}
{"compound": "COc1ccccc1NC(=O)CSc1nc2sc3c(c2c(=O)n1-c1ccccc1)CCN(C)C3", "inhibition": "-2.95%"}
{"compound": "Oc1c(CN2CCN(c3ccc(F)cc3)CC2)cc(Cl)c2cccnc12", "inhibition": "2.27%"}
{"compound": "CCOc1ccc(NC(=O)c2ccc(NC(=O)COC(=O)c3ccc(NC(=O)CC#N)cc3)cc2)cc1", "inhibition": "-3.12%"}
{"compound": "Cc1ccc2nc(N3C(=O)C(O)=C(C(=O)c4ccco4)C3c3cccc(O)c3)sc2c1", "note": "(stereo not given)", "inhibition": "-0.83%"}
{"compound": "COC(=O)Cc1cc(=O)n(-c2nc3ccccc3s2)[nH]1", "inhibition": "0.87%"}
{"compound": "Oc1ccc(C2Nc3cccc4cccc(c34)N2)cc1", "inhibition": "8.12%"}
{"compound": "CCCCCCCCCCOC(=O)Cn1c(COc2cccc(OC)c2)[n+](C)c2ccccc21", "inhibition": "3.6%"}
{"compound": "C#CCOCCOCCOCCNc1nc(N2CCN(C(=O)CCCCCCCCCCNC(=O)Cn3cc(CCCCCN)nn3)CC2)nc(N2CCN(C(=O)CCCCCCCCCCNC(=O)[C@H](CO)n3cc(CCCSC)nn3)CC2)n1", "inhibition": "0.18%"}
{"compound": "Cc1ccc(-n2nc3ccc(NC(=O)/C=C/c4ccco4)cc3n2)cc1C", "inhibition": "-6.55%"}
{"compound": "COc1ccc(-c2nn(-c3ccccc3)cc2/C=C2/SC(=S)N(CCCC(=O)O)C2=O)c(C)c1", "inhibition": "-0.32%"}
{"compound": "O=C1C2N=NN(CC(=O)N3N=C(c4cccc5ccccc45)CC3c3ccccc3)C2C(=O)N1c1ccccc1", "note": "(stereo not given)", "inhibition": "-0.31%"}
{"compound": "N=c1n(Cc2ccc(Cl)cc2)c2ccccc2n1CC(O)c1ccco1", "note": "(stereo not given)", "inhibition": "-3.3%"}
{"compound": "Cc1ccc(C)c(Cn2nnc3c(=O)[nH]c(C(=O)Nc4ccc(F)cc4)nc32)c1", "inhibition": "-0.92%"}
{"compound": "Cc1cc(N2C(=O)C(O)=C(C(=O)c3ccc(C)o3)C2c2ccc(OCc3ccccc3)cc2)no1", "note": "(stereo not given)", "inhibition": "-0.28%"}
{"compound": "Cc1ccc(-c2cc(C(=O)N/N=C/C=C/c3ccco3)c3ccccc3n2)cc1C", "inhibition": "2.19%"}
{"compound": "OCCNc1nc(Nc2ccc(Cl)c(Cl)c2)nc2ccccc12", "inhibition": "6.65%"}
{"compound": "Cc1ccc2cc(CCNC(=O)c3c(-c4ccccc4Cl)noc3C)c(=O)[nH]c2c1", "inhibition": "-2.45%"}
{"compound": "CCOc1ccc(/C=C/C(=O)OCC(=O)c2ccccc2OC)cc1OC", "inhibition": "-0.62%"}
{"compound": "COc1ccc(-c2nn(-c3ccccc3)cc2/C=C\\C(=O)Nc2ccc(C(=O)O)cc2)cc1", "inhibition": "5.85%"}
{"compound": "O=C(N/N=C/c1cc([N+](=O)[O-])ccc1O)/C(=C\\c1cccs1)NC(=O)c1ccccc1", "inhibition": "-3.51%"}
{"compound": "Clc1ccc(-n2nnnc2-c2cnc(-c3ccccn3)nc2-c2cccs2)cc1", "inhibition": "-0.17%"}
{"compound": "Cc1cc(Nc2ccccc2)n(C(=O)c2ccc(N)cc2)n1", "inhibition": "3.89%"}
{"compound": "COCCN(CCOC)S(=O)(=O)c1ccc(C(=O)Nc2nc3c(s2)CCc2ccccc2-3)cc1", "inhibition": "-4.16%"}
{"compound": "CCCc1ccc(OCC(=O)NNC(=S)NC(=O)c2ccco2)cc1", "inhibition": "-5.19%"}
{"compound": "C#CCOCCOCCOCCNc1nc(N2CCN(C(=O)CCCCCCCCCCNC(=O)[C@H](CCCCN)n3cc(C)nn3)CC2)nc(N2CCN(C(=O)CCCCCCCCCCNC(=O)[C@H](CO)n3cc(CCCSC)nn3)CC2)n1", "inhibition": "-2.42%"}
{"compound": "CCCCn1c(SCc2ncc(-c3ccccc3)o2)nc2cc(S(N)(=O)=O)ccc21", "inhibition": "-3.7%"}
{"compound": "Cc1ccc(S(=O)(=O)N2[C@@H](c3cccc(Cl)c3)C(C(=O)O)=CC[C@H]2c2ccc(Cl)c(Cl)c2)cc1", "inhibition": "2.51%"}
{"compound": "Cc1cccc(OCC(O)Cn2c(=N)n(CCN3CCOCC3)c3ccccc32)c1", "note": "(stereo not given)", "inhibition": "0.64%"}
{"compound": "Cc1cc(-c2csc(N)n2)c(C)n1-c1ccccc1", "inhibition": "-5.26%"}
{"compound": "CCCOc1ccc(C2C(C(=O)c3ccc(C)o3)=C(O)C(=O)N2CCCn2ccnc2)cc1", "note": "(stereo not given)", "inhibition": "2.29%"}
{"compound": "COc1cnc(-c2ccccn2)nc1Oc1ccc(C(C)(C)C)cc1", "inhibition": "1.77%"}
{"compound": "O=[N+]([O-])c1ccccc1/C=N/n1c(COc2ccccc2)n[nH]c1=S", "inhibition": "-5.54%"}
{"compound": "C=C1c2c(Cl)ccc(O)c2C(O)=C2C(=O)[C@]3(O)C(O)=C(C(N)=O)C(=O)[C@@H](N(C)C)[C@@H]3[C@@H](O)C12", "note": "(stereo not given in full)", "inhibition": "2.9%"}
{"compound": "COc1ccccc1/C=N\\Nc1cc(C)nc(-n2nc(C)cc2C)n1", "inhibition": "-0.35%"}
{"compound": "COc1cccc(/C=N/NC(=O)c2[nH]nc3c2CCc2ccccc2-3)c1O", "inhibition": "-2.54%"}
{"compound": "Cc1ccccc1S(=O)(=O)N1[C@@H](c2cccc(Cl)c2)C(C(=O)O)=CC[C@H]1c1ccc(Cl)cc1", "inhibition": "1.77%"}
{"compound": "Cc1ccc(OCC(=O)Nc2ccc(-c3nnc(-c4ccco4)o3)cc2)cc1", "inhibition": "-4.22%"}
